# Compound activity from PubChem BioAssay.
# FLuc modulator – counter-screen for miR-21 project: firefly luciferase inhibitors or activators. purified FLuc, Km substrates, luminescence inhibition. P08659. AID 588342. 360,000 compounds, 6.9% hits. Potency, µM (titrated, usually from 57.5 µM), without a hit: at the top dose activity change, negative = inhibition, actives largely listed as inhibitors;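 further: plate controls were vehicle for no effect and reference inhibitor for full effect; nearly all actives have a fitted effect of over 55% in size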
# Target sequence (P08659 whole entry, looked up): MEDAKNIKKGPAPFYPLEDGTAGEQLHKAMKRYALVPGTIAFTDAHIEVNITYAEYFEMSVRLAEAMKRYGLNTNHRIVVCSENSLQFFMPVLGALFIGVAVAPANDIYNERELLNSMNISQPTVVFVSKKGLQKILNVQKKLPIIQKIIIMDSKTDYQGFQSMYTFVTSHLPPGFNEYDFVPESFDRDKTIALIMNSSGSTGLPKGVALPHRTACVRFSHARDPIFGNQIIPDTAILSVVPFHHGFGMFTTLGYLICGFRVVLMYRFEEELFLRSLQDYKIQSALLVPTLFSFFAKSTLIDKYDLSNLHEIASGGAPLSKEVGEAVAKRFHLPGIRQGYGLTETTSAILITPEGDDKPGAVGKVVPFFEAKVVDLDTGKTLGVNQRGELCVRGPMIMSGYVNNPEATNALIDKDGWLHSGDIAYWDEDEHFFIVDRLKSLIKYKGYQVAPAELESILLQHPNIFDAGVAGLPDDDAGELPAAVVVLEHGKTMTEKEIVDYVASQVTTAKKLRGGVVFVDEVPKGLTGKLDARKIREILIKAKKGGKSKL
#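 Purified P. pyralis luciferase (10nM final) with 10uM D-luciferin and 10uM ATP (Km levels) in 50mM Tris acetate pH 7.5, 10mM Mg acetate, 0.01% Tween-20, 0.05% BSA; qHTS 6-point titration, ~60 µM downward; luminescence read.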
# ELG1 genotox – induces genotoxicity in HEK293T cells with luciferase-tagged ELG1 | HEK293T ELG1-luciferase reporter, luminescence, 16 h | Potency, µM (titrated, usually from 46 µM), for the others: top-dose activity change, positive = activation, most hits filed as activators | 330,000 compounds, 1.3% hits; further: % of control where 0% means no effect; nearly all actives have a fitted effect of over 60% in size
#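 DMSO vehicle served as control against compound-treated ELG1-luciferase HEK293T cells; exposure lasted 16 hr at 37 °C and 5% CO2, followed by ONE-Glo luminescence detection after 30 min.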
# NPC1 prom act – activators of NPC1 promoter; Potency, µM (series often up to 9.22 µM), without a hit: top-dose activation, actives largely listed as activators; 320,000 compounds, 2.4% hits; AID 485313; Huh7 NPC1 promoter luciferase reporter, 24 h; further: % of control where 0% means no effect; nearly all actives have a fitted effect of over 60% in size
#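 Quantitative HTS used a cell-based reporter: Huh7 cells stably bearing the NPC1 promoter upstream of luciferase were treated with compounds for 24 h, and promoter activation was read as luminescence.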
# SMN2 splice up – SMN2 splice variant enhancement; 210,000 compounds, 2.8% hits; Potency, µM (series often up to 46.1 µM), without a hit: at the top dose activity change, positive = activation, usual class: activators; HEK293 SMN2-luciferase splicing reporter, luminescence, 30-36 h; further: % of control where 0% means no effect; nearly all actives have a fitted effect of over 55% in size
#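 HEK293 cells carry an SMN2 minigene-luciferase reporter in which exon 7 inclusion puts luciferase in frame. Cells were seeded at 2000 cells/well, attached for 10-12 hours, then exposed to compounds for 30-36 hours at 37C before ONE-Glo luminescence.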
# Luc counter – blocks Kinase-Glo luciferase, a counter-screen artifact | Kinase-Glo luciferase, ATP luminescence, 8 min | 200,000 compounds, 0.28% hits | Q27757 | Potency, µM (top dose mostly 38.3 µM), without a hit: at the top dose activity change, negative = inhibition, actives largely listed as inhibitors; further: on the % scale 0 is the no-effect control and ±100 the full control effect; nearly all actives have a fitted effect of over 60% in size
#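 Compounds were added to a substrate mix at pH 7.2 (50 mM imidazole, 10 uM ATP, within the enzyme's linear range), followed by Kinase-Glo detection reagent; luminescence was measured after 8 minutes at ambient temperature.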
# Rab9 promoter act – Rab9 promoter activation; 320,000 compounds, 2.8% hits; Huh7 Rab9 promoter-luciferase reporter, luminescence, 24 h; Potency, µM (highest dose often 9.22 µM), without a hit: at the top dose activation, negative = inhibition, actives largely listed as activators; further: % of control where 0% means no effect; nearly all actives have a fitted effect of over 60% in size
#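 Quantitative HTS format; Huh7 Rab9-luciferase reporter cells (1500/well) receive compound 2 h post-plating, incubate 24 h at 37 °C, then get luciferase reagent for 10 min before luminescence reading.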
# Numbers without * were called inactive; ? = inconclusive; . = not tested or not shown; [ ] = dose if it differs, or a comment. Hits are enriched below; roughly 7.3% of the tested compounds scored in any of these assays. The call rests on the fitted dose curve; in most records, active means well fitted curve in the direction sought with a large enough effect; inconclusive means small, poorly fitted or top-dose-only effect, or another doubt; inactive means no such curve, though single readings can be large; an effect the other way counts as inactive or inconclusive. Potency means the concentration at half of the fitted maximal effect.
SMILES,FLuc modulator,ELG1 genotox,NPC1 prom act,SMN2 splice up,Luc counter,Rab9 promoter act
CCOC(=O)c1c(NC(=O)c2cccs2)sc(C)c1CC,-1.8%,-8.5%,-8.5%,-9.8%,13.0%,-2.8%
CC1=Nc2cc(C(=O)NCCc3ccccc3)ccc2Sc2c(C)ccc(C)c21,-3.1%,.,.,-34.2%,.,.
Cc1ccc(-n2c(C)c(C)c3c(NCCCO)ncnc32)cc1,19µM*,?,2.82µM*,.,.,2.51µM*
CC1=NN(c2ccccc2)C(=O)/C1=C/c1c(O)n(-c2ccc(F)c(Cl)c2)[nH]c1=O,2.69µM*,16.3%,20.7%,-1.9%[1.84 µM],-2.3%,?
CCC1=Nc2cc(C(=O)NCCc3ccc(OC)c(OC)c3)ccc2Sc2ccccc21,-2.6%,.,.,-39.5%,.,.
C=C(C)CSc1nncn1/N=C/c1ccc(OC)cc1,12µM*,?,?,?,0.1%,3.98µM*
Cc1ccccc1NC(=O)CN1C(=O)CCn2nc(-c3cccn3C)cc21,-2.7%,.,.,.,.,.
CCN(CC)CCCNC(=O)c1ccc(Cn2c(SCc3ccccc3)nc3cccnc32)cc1,21.3µM*,.,.,.,.,.
CCSc1ccc(-c2ccco2)nn1,?,10.2%,21.9%,24.3%,-19.2%,21.0%
C=CCC(CC=C)(CNC(=O)C(=O)Nc1cccc(C(F)(F)F)c1)c1ccccc1,-5.5%,.,.,0.5%,.,.
CCN1CCN(CCC(=O)Nc2ccc(C)cc2)CC1,-0.6%,0.8%,7.0%,.,.,-1.5%
Nn1cc(Br)c(=O)[nH]c1=O,.,.,.,10.0%,.,.
CCCN(CCC)C(=O)Cn1c(SCc2cccc(C(F)(F)F)c2)nc2cccnc21,-0.6%,.,.,.,.,.
O=c1n(S(=O)(=O)c2cccc3cccnc23)c2ccccc2n1S(=O)(=O)c1cccc2cccnc12,-2.1%,-1.9%,-2.0%,11.2µM*,0.4%,-0.8%
CCn1nc(C(=O)Nc2ccc3nc(C)sc3c2)c2ccccc2c1=O,?,1.7%,4.7%,3.98µM*,-3.8%,1.0%
CCOC(=O)c1cccc(NC(=O)CSc2cc(=O)n(C)c3ccccc23)c1,-13.2%,.,.,-6.4%,.,.
COc1ccc(/C=N/NC(=O)c2ccc(-c3ccccc3)cc2)cc1O,?,-3.3%,0.8%,-5.9%,1.0%,-5.1%
CN=c1c([N+](=O)[O-])nn(-c2ccc3c(c2)OCCO3)n1O,-13.8%,?,20.0%,-9.6%,-1.0%,?
Cc1ccc(Cl)cc1Nc1nc(-c2cccnc2)cs1,?,-2.8%,3.5%,.,.,16.9%
CCCCc1ccc(NC(=O)COCC)cc1,19µM*,20.6µM*,12.7%,21.5%,-1.1%,25.1%
COc1ccc(NC(=O)c2ccccc2NC(=O)c2cccs2)cc1,15.1µM*,?,15.7%,.,.,22.3%
COc1cc2ccccc2cc1C(=O)Nc1ccc2oc(-c3ccccc3)nc2c1,-0.2%,.,.,12.3%,.,.
COc1ccc(Cc2nc(-c3ccccc3)no2)cc1,15.1µM*,16.4µM*,?,?,-0.9%,?
CSc1ccc(/C=N/NC(=O)c2ccccc2Cl)cc1,15.1µM*,?,11.0%,29.7%,0.2%,?
CCOC(=O)c1c(C)[nH]c(C(=O)COC(=O)c2ccccn2)c1C,6.01µM*,5.0%,0.3%,-9.9%,2.6%,5.3%
O=C(Nc1ccc(SC(F)F)cc1)c1cc(-c2ccc3c(c2)OCCO3)on1,5.36µM*,.,.,.,.,.
CC(C)(C)c1ccc(C(=O)Nc2ccccc2Cl)cc1,1.9µM*,0.3%,0.794µM*,.,-4.6%,0.708µM*
O=C(Nc1nccs1)c1ccc(Br)o1,?,13.3%,25.0%,11.2µM*,-14.0%,?
COC(=O)c1nnn(-c2ccccc2)c1N,0.4%,-1.7%,-7.1%,24.4%,-1.3%,-1.9%
